Assay results taken from PubChem BioAssay (NCI).
This is part of a sample that, as a whole, favours compounds with a hit. Of some 79,000 tested, about 15% had one in any assay. Calls of active or inactive are those of the source. Rule as the data show it: active = growth inhibition above about 70%; inactive = the rest.

How the values were obtained:
[1] = NCI Yeast Anticancer Drug Screen. Data for the rad52 strain (AID 147);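 also: 0% = growth of vehicle-treated control cultures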; conditions: S. cerevisiae rad52 mutant growth inhibition, active compounds read high
Procedure, shortened: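 Read-out: growth inhibition versus vehicle-treated controls. Cells were a DNA repair-deficient yeast strain treated with compounds.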

[2] = NCI Yeast Anticancer Drug Screen. Data for the wt1 strain (AID 149);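 also: 0% = growth of vehicle-treated wt1 cultures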; conditions: S. cerevisiae wt1 strain (SPY 50644) growth inhibition, active compounds read high
Procedure, shortened: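 wt1 strain grown with compound or vehicle; inhibition taken from the growth difference.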

[3] = NCI Yeast Anticancer Drug Screen. Data for the rad50EPP+ strain (AID 151);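 also: 0% = growth of vehicle-treated control cultures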; conditions: S. cerevisiae rad50 mutant strain, active compounds read high
Procedure, shortened: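 Growth inhibition read against vehicle controls in rad50EPP+ yeast, a strain altered in DNA damage repair, after compound exposure.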

[4] = NCI Yeast Anticancer Drug Screen. Data for the mgt1 strain (AID 153); conditions: S. cerevisiae mgt1 mutant growth inhibition, active compounds read high
Procedure, shortened: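 mgt1 yeast grown with test compound; read-out is growth inhibition versus vehicle-treated cultures.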

[5] = NCI Yeast Anticancer Drug Screen. Data for the rad50 strain (AID 155);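 also: 0% = growth of vehicle-only cultures of the same strain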; conditions: S. cerevisiae rad50 strain growth inhibition, active compounds read high
Procedure, shortened: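 DNA repair mutant yeast, compound exposure, growth read-out; inhibition is taken relative to vehicle.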

[6] = NCI Yeast Anticancer Drug Screen. Data for the mec2-1 strain (AID 157); conditions: S. cerevisiae mec2-1 strain, active compounds read high
Procedure, shortened: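 Yeast mec2-1 mutant treated with compound. Readout: growth inhibition vs vehicle controls.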

[7] = NCI Yeast Anticancer Drug Screen. Data for the rad14 strain (AID 159);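 also: 0% = growth of vehicle-treated control cultures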; conditions: S. cerevisiae rad14 strain growth inhibition, active compounds read high
Procedure, shortened: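 DNA repair-defective yeast, compound-exposed; % growth inhibition derived by comparison with vehicle-treated controls.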

[8] = NCI Yeast Anticancer Drug Screen. Data for the sgs1 mgt1 strain (AID 161);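 also: 0% = growth of cultures given vehicle only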; conditions: S. cerevisiae sgs1 mgt1 strain, active compounds read high
Procedure, shortened: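 Test agents were incubated with a DNA-repair-mutant yeast strain. Growth was then read and compared against vehicle-treated controls.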

[9] = NCI Yeast Anticancer Drug Screen. Data for the cln2 rad14 strain (AID 165);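 also: 0% = growth equal to vehicle treated cultures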; conditions: S. cerevisiae cln2 rad14 strain, active compounds read high
Procedure, shortened: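 cln2 rad14 yeast strain; compound exposure; growth inhibition read vs vehicle controls.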

[10] = NCI Yeast Anticancer Drug Screen. Data for the bub3 strain (AID 167); conditions: S. cerevisiae bub3 mutant strain, active compounds read high
Procedure, shortened: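 In this screen, a yeast mutant lacking normal mitotic checkpoint function is challenged with compound. Relative growth versus vehicle gives the inhibition value.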

[11] = NCI Yeast Anticancer Drug Screen. Data for the wt2 strain (AID 169);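 also: 0% = growth of vehicle-treated yeast cultures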; conditions: S. cerevisiae wt2 strain growth inhibition, active compounds read high
Procedure, shortened: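 Read-out: growth inhibition versus vehicle-treated control cultures after compound exposure of the yeast strain.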

[12] = NCI Yeast Anticancer Drug Screen. Data for the mlh1 strain (AID 171);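 also: 0% = growth of vehicle-treated control cultures of the same strain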; conditions: S. cerevisiae mlh1 strain growth inhibition, active compounds read high
Procedure, shortened: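 Read-out: growth inhibition versus vehicle controls. Strain: engineered yeast with a defined DNA repair or cell cycle defect, compound-treated.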

[13] = NCI Yeast Anticancer Drug Screen. Data for the sgs1 strain (AID 173);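 also: 0% = growth of vehicle-only control cultures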; conditions: S. cerevisiae sgs1 mutant, active compounds read high
Procedure, shortened: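 Read-out: yeast growth inhibition relative to vehicle controls, following compound exposure of a strain with a defined DNA repair/cell cycle alteration.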

[14] = NCI Yeast Anticancer Drug Screen. Data for the mlh1 rad18 strain (AID 175); conditions: S. cerevisiae mlh1 rad18 strain growth inhibition, active compounds read high
Procedure, shortened: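 Yeast w/ defined DNA-repair lesions; compound exposure; growth vs vehicle controls → % inhibition.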

[15] = NCI Yeast Anticancer Drug Screen. Data for the rad18 strain (AID 177); conditions: S. cerevisiae rad18 mutant growth inhibition, active compounds read high
Procedure, shortened: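 Readout: growth inhibition vs vehicle controls. Cells: genetically altered yeast strain, DNA repair defect.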

[16] = at 5.0 µM (retest, dose inferred, filed as 0.5)
[17] = at 50.0 µM (retest, dose inferred, filed as 5.0)

Measured: growth inhibition

CCOC(=O)c1cc(-c2ccc(Cl)cc2)c([N+](=O)[O-])n1C
inactive: [1]; at 1.2 µM 12% | [1]; at 3.7 µM 24% | [1]; at 11.0 µM 41% | [2]; at 1.2 µM 1% | [2]; at 3.7 µM 3% | [2]; at 11.0 µM 13% | [2]; at 33.0 µM 68% | [3]; at 1.2 µM 16% | [3]; at 3.7 µM 23% | [3]; at 11.0 µM 48% | [4]; at 1.2 µM -10% | [4]; at 3.7 µM -2% | [4]; at 11.0 µM 1% | [5]; at 1.2 µM 9% | [5]; at 3.7 µM 26% | [5]; [16] -12% | [5]; at 11.0 µM 34% | [6]; at 1.2 µM 15% | [6]; at 3.7 µM 23% | [6]; [16] -8% | [6]; at 11.0 µM 23% | [7]; at 1.2 µM -8% | [7]; at 3.7 µM -4% | [7]; at 11.0 µM 11% | [8]; [16] 10% | [8]; [17] 50% | [9]; [16] 15% | [10]; at 1.2 µM -6% | [10]; at 3.7 µM -29% | [10]; [16] -22% | [10]; at 11.0 µM -9% | [11]; at 1.2 µM 6% | [11]; at 3.7 µM 13% | [11]; at 11.0 µM 13% | [12]; at 1.2 µM 28% | [12]; at 3.7 µM 36% | [12]; at 11.0 µM 56% | [13]; at 1.2 µM 27% | [13]; at 3.7 µM 29% | [13]; at 11.0 µM 58% | [14]; [16] 45% | [15]; at 1.2 µM 3% | [15]; at 3.7 µM 37%
active: [1]; at 33.0 µM 90% | [1]; at 100.0 µM 96% | [2]; at 100.0 µM 96% | [3]; at 33.0 µM 78% | [3]; at 100.0 µM 93% | [4]; at 33.0 µM 84% | [4]; at 100.0 µM 96% | [5]; at 33.0 µM 89% | [5]; [17] 97% | [5]; at 50.0 µM 88.4% | [5]; at 100.0 µM 95% | [6]; at 33.0 µM 96% | [6]; [17] 96% | [6]; at 50.0 µM 90.3% | [6]; at 100.0 µM 96% | [7]; at 33.0 µM 76% | [7]; at 100.0 µM 95% | [8]; at 50.0 µM 91.7% | [9]; [17] 95% | [9]; at 50.0 µM 89% | [10]; at 33.0 µM 74% | [10]; [17] 97% | [10]; at 50.0 µM 85.3% | [10]; at 100.0 µM 95% | [11]; at 33.0 µM 70% | [11]; at 100.0 µM 97% | [12]; at 33.0 µM 94% | [12]; at 100.0 µM 96% | [13]; at 33.0 µM 97% | [13]; at 100.0 µM 98% | [14]; [17] 97% | [14]; at 50.0 µM 87.9% | [15]; at 11.0 µM 71% | [15]; at 33.0 µM 95% | [15]; at 100.0 µM 96%
